Test results reported in PubChem BioAssay (NCI).
This is part of a sample that, as a whole, favours compounds with a hit. Of some 83,000 tested, about 20% had one in any assay.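 48-hour exposure, single concentration, 96-well plates; percent growth endpoint where 0 means no net growth. Active: below 10.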 Activity calls are given as the source filed them.

The compounds below were run on ACHN renal (assay: NCI-60 one-dose screen, 48 h (100 = growth as untreated, 0 = no growth, -100 = all killed)). Conditions: 10 µM unless noted.
Protocol: Growth inhibition of the ACHN human tumor cell line is measured as a screen for anti-cancer activity. Cells are grown in 96 well plates and exposed to the test compound for 48 hours. Compounds are tested at a single concentration, which is 10^-5 M for most compounds. The reported endpoint is percent growth (GI% or GIPRCNT), where numbers from 0 - 100% represent growth inhibition, and numbers from -100% - 0 represent cell death. For example, a value of 40 represents 60% growth inhibition. A value of 0 means no net growth occurred over the course of the experiment. A value of -40 indicates 40% of cells at the beginning of the experiment died by the end of the experiment. A value of -100 means all cells are dead at the end of the experiment.
NCI-60 Human Tumor Cell Lines Screen was performed using the standard one-dose NCI protocol, which is described in more detail at https://dtp.cancer.gov/discovery_development/nci-60/default.htm.
Compounds with GIPRCNT values below 10 were considered active. Activity score was based on GIPRCNT using the following formula: […]
Score is 0 for GIPRCNT values of 100 or above, 50 for GIPRCNT values of 0, and 100 for GIPRCNT values of -100.
With `COc1ccc(Cl)c(Nc2nc3ccccc3nc2NS(=O)(=O)c2cccc(NC(=O)C(C)(C)N)c2)c1` the growth was 40.3% (inactive).
With `ClCc1ccc(-c2ccc(Cn3cnc4c(Cl)nc(Cl)nc43)cc2)cc1` the growth was -21% (active).
For `C/C(=C(/c1ccc(Cl)cc1)c1ccc(OCCN2CCCC2)cc1)c1ccccc1`, the growth was 82.9% (inactive).
`Cc1cccc(Cl)c1NC(=O)c1cnc(Nc2cc(N3CCOCC3)cc(S(C)(=O)=O)c2)s1` was tested, and the growth was -2.99% (active).
With `COc1ccc(-n2c(=O)c3ccccc3n(Cc3ccc(C(=O)NO)cc3)c2=O)cc1` the growth was 50.3% (inactive).
In the case of `CC(=Nc1ccccc1)C1=C(O)C(Cc2ccccc2)NC1=O` (stereo not given), the growth is reported as 40.8% (inactive).
With `Cc1cn(-c2cc(NC(=O)c3ccc(C)c(Nc4nccc(-c5cnccn5)n4)c3)cc(C(F)(F)F)c2)cn1` the growth was 83.7% (inactive).
In the case of `CN1CCN(CCCOc2cccc3nc(Nc4ccc(Cl)c(C(F)(F)F)c4)ccc23)CC1`, the growth is reported as -69.3% (active).
`COC(=O)CNC(=O)[C@@H](OC)[C@@H]1Cc2cc3cc(OC4CC(OC5CC(O)C(O)C(C)O5)C(O)C(C)O4)c(C)c(O)c3c(O)c2C(=O)[C@H]1OC1CC(OC2CC(OC3CC(C)(O)C(O)C(C)O3)C(O)C(C)O2)C(O)C(C)O1` (stereo not given in full) was tested, and the growth was -1.39% (active).
In the case of `CCN1CCN(c2nc(C)cc(N(CCCNc3ccnc4cc(Cl)ccc34)Cc3ccc4c(c3)OCO4)n2)CC1`, the growth is reported as -25% (active).
For `O=C(Nc1ccc(Nc2ncnc3sc4c(c23)CCOC4)cc1)Nc1ccc(Cl)c(C(F)(F)F)c1`, the growth was 86.6% (inactive).
For `COCCOc1cnc2ccn([C@H](C)c3nnc4c(F)cc(-c5cnn(C)c5)cn34)c(=O)c2c1`, the growth was 80.3% (inactive).
For `CCOc1cc2ncc(C#N)c(Nc3ccc(OCc4ccccn4)c(Cl)c3)c2cc1NC(=O)/C=C/CN(C)C`, the growth was -56% (active).
In the case of `CCN1CCN(Cc2ccc(Cc3ncc(F)c(-c4cc(F)c5nc(C)n(C(C)C)c5c4)n3)nc2)CC1`, the growth is reported as 27.3% (inactive).
`COc1ccc(-c2nc(N)ncc2Oc2ccccc2OC)c(O)c1` was tested, and the growth was 43.5% (inactive).
In the case of `CC1(COc2ccc3c(c2)ncn3-c2ccc3cccc(N4CCC(N)CC4)c3n2)COC1`, the growth is reported as 2.83% (active).
For `CC[n+]1c(/C=C/C=C2\N(C)c3ccccc3C2(C)C)sc2ccccc21`, the growth was 7.97% (active).
For `N[C@@H]1CCCN(c2c(/C=C3\SC(=O)NC3=O)cccc2-c2ccccc2)C1`, the growth was 73.2% (inactive).
With `Cc1cc2c(-c3nc4ccccn4c3NC3CCCCC3)c(O)c(O)cc2c(O)c1-c1c(C)cc2c(-c3nc4ccccn4c3NC3CCCCC3)c(O)c(O)cc2c1O` the growth was 18.8% (inactive).
`Cc1cnc(NC(=O)Nc2cc(Br)c(C)cc2OC[C@@H]2CNCCO2)cn1` was tested, and the growth was 3.08% (active).
In the case of `O=C(O)c1ccc2c(c1)nc(Nc1cccc(Cl)c1)c1ccncc12`, the growth is reported as -0.277% (active).
In the case of `CCCCCCCC(=O)SCC/C=C/[C@@H]1CC(=O)NCc2cc(ccn2)C2=N[C@@](C)(CS2)C(=O)N[C@@H](C(C)C)C(=O)O1`, the growth is reported as -17.2% (active).
In the case of `O=S1(=O)OC(c2ccc(O)c(Cl)c2)(c2ccc(O)c(Cl)c2)c2ccccc21`, the growth is reported as 96.9% (inactive).
With `Clc1ccc2c(NCCCNCc3ccc4c(c3)OCO4)ccnc2c1` the growth was 40.6% (inactive).
In the case of `Cn1ccnc1C(=O)/C=C/c1ccc(CC(=O)Nc2ccc(Br)cc2)cc1`, the growth is reported as 40.3% (inactive).
In the case of `O=C(Cn1c(=O)ccn(CCCCCCCCOc2ccc(Br)cc2)c1=O)Nc1ccc(Oc2ccc(Cl)cc2)cc1`, the growth is reported as 69.1% (inactive).
In the case of `Cc1cc(C2(c3ccc(O)c(C)c3)OS(=O)(=O)c3ccccc32)ccc1O`, the growth is reported as 108% (inactive).
With `CCN1CCN(c2cc(C)nc(N(CCCNc3ccnc4cc(Cl)ccc34)Cc3cccs3)n2)CC1` the growth was 7.79% (active).
`COC(=O)[C@@H](OC)[C@@H]1Cc2cc3cc(OC4CC(OC5CC(O)C(O)C(C)O5)C(O)C(C)O4)c(C)c(O)c3c(O)c2C(=O)[C@H]1OC1CC(OC2CC(OC3CC(C)(O)C(O)C(C)O3)C(O)C(C)O2)C(O)C(C)O1` (stereo not given in full) was tested, and the growth was 4.79% (active).
With `O=c1[nH]c(N2CCOCC2)nc2scc(-c3ccccc3)c12` the growth was 99.3% (inactive).
In the case of `Nc1cc(C(F)(F)F)c(-c2cc(N3CCOCC3)nc(N3CCOCC3)n2)cn1`, the growth is reported as -8.54% (active).
With `O=C1CC(c2ccc3c(c2)OCO3)c2ncn(-c3ccc(Cl)cc3)c2N1` (stereo not given) the growth was 53.9% (inactive).
For `CO[C@H]1C[C@@H]2CC[C@@H](C)[C@@](O)(O2)C(=O)C(=O)N2CCCC[C@H]2C(=O)O[C@H]([C@H](C)C[C@@H]2CC[C@@H](OC(=O)C(C)(CO)CO)[C@H](OC)C2)CC(=O)[C@H](C)/C=C(\C)[C@@H](O)[C@@H](OC)C(=O)[C@H](C)C[C@H](C)\C=C/C=C/C=C/1C`, the growth was 32.6% (inactive).
In the case of `CC(C)(C)OC(=O)N1CCC(O)[C@@H](O[Si](c2ccccc2)(c2ccccc2)C(C)(C)C)[C@H]1/C=C/c1ccccc1` (stereo not given in full), the growth is reported as 41.1% (inactive).
For `NC(=O)N1N=C(c2ccc(Cl)cc2)CC1c1cn(-c2ccccc2)nc1-c1ccc(Cl)cc1` (stereo not given), the growth was 26.1% (inactive).
`CNC(=O)c1cc(Oc2ccc3nc(NC(=O)Nc4ccc(Cl)c(C(F)(F)F)c4)sc3c2)ccn1` was tested, and the growth was -22.2% (active).
`COc1cc(Nc2ncc(F)c(Nc3ccc4c(n3)N(COP(=O)(O)O)C(=O)C(C)(C)O4)n2)cc(OC)c1OC` was tested, and the growth was 6.43% (active).
With `COc1ccc(C(=O)N2c3ccccc3Sc3ccccc32)c(F)c1` the growth was 48.4% (inactive).
In the case of `Cc1oc2c(C(=O)N/N=C\c3ccc(O)cc3O)c[nH]c2c1C`, the growth is reported as -7.76% (active).
In the case of `COC(=O)[C@H](Cc1ccc(O)cc1)NC(=O)[C@@H](OC)[C@@H]1Cc2cc3cc(OC4CC(OC5CC(O)C(O)C(C)O5)C(O)C(C)O4)c(C)c(O)c3c(O)c2C(=O)[C@H]1OC1CC(OC2CC(OC3CC(C)(O)C(O)C(C)O3)C(O)C(C)O2)C(O)C(C)O1` (stereo not given in full), the growth is reported as 4.06% (active).
